# Source: PubChem BioAssay
# HPGD block = blocks human HPGD enzyme activity. purified HPGD, NADH fluorescence kinetic, PGE2 substrate. Potency, µM, for inactives: top-dose activity change, negative = inhibition, hits mostly inhibitors. actives 4.3% (n = 150,000). AID 894; further: potency means the concentration at half of the fitted maximal effect; on the % scale 0 is the no-effect control and ±100 the full control effect
# Target sequence (P15428 whole entry, looked up): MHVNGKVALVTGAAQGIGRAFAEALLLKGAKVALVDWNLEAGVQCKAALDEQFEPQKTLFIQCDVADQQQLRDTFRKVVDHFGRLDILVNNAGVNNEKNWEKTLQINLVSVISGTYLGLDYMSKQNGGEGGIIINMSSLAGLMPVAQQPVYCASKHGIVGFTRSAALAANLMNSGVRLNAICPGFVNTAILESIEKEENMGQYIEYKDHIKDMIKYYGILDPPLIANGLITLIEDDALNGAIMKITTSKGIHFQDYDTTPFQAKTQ
#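 20 nM HPGD preincubated 15 min at room temperature with compound in 50 mM Tris-HCl pH 8, 0.01% Tween 20. Started with 1 mM NAD+ and 30 uM prostaglandin E2; NADH fluorescence (360/450 nm) read 5 times over 30-s intervals, last minus first.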
# HTT cytoprotect = protects HTT-Q103 PC12 cells, measured by ATP | PC12 HTT-Q103 induced, cytoprotection, ATP luminescence, 40 h | Potency, µM (top dose mostly 56.4 µM), for the others: cytoprotection (ATP increase), hits mostly activators | actives 0.14% (n = 230,000); active means well fitted curve in the direction sought with a large enough effect; inconclusive means small, poorly fitted or top-dose-only effect, or another doubt; inactive means no such curve, though single readings can be large; an effect the other way counts as inactive or inconclusive; further: potency means the concentration at half of the fitted maximal effect; % of control where 0% means no effect; nearly all actives have a fitted effect of over 45% in size
#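 Rat PC12, Q103 Htt exon1-GFP fusion, ecdysone promoter; tebufenozide inducer 100 nM final; compound titration; qHTS, 1500 cells/well; ATPlite luminescent read.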
# ALDH1A1 inh = blocks purified human ALDH1A1 activity; P00352; Purified ALDH1A1, NADH fluorescence, propionaldehyde substrate; Potency, µM (doses to about 75.3 µM), for inactives: top-dose activity, negative = inhibition, most hits filed as inhibitors; actives 7.3% (n = 220,000); AID 1030;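 further: potency means the concentration at half of the fitted maximal effect; plate controls were no enzyme wells and a reference inhibitor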
# JMJD2E inh = inhibitors of human JMJD2E histone demethylase; AID 2147; Potency, µM (highest dose often 57.1 µM), for inactives: at the top dose activity change, negative = inhibition, most hits filed as inhibitors; JMJD2E catalytic domain, FDH-coupled NADH fluorescence (FDH is formaldehyde dehydrogenase); B2RXH2; actives 1.6% (n = 230,000);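 further: potency means the concentration at half of the fitted maximal effect; 0% = wells with enzyme and -100% = buffer wells without enzyme; nearly all actives have a fitted effect of over 50% in size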
# Target sequence (B2RXH2 1-337 limits assumed): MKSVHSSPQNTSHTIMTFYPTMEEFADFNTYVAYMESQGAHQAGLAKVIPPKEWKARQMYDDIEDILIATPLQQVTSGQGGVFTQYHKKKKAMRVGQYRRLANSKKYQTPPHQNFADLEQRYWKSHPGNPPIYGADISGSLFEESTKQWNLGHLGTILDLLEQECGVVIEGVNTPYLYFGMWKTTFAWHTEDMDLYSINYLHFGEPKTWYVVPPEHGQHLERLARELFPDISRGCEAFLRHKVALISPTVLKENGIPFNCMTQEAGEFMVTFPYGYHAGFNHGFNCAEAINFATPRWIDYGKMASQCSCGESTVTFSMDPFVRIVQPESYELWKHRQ
# CBFb-RUNX1 inh = CBF-beta/RUNX1 interaction disruption | AlphaScreen CBFb-His/RUNX1-biotin binding, biochemical | Q01196+Q13951 | AID 1477 | 230,000 tested, under 10 active | Potency, µM (doses to about 59.8 µM), for the others: top-dose activity, negative = inhibition, actives largely listed as inhibitors; active means well fitted curve in the direction sought with a large enough effect; inconclusive means small, poorly fitted or top-dose-only effect, or another doubt; inactive means no such curve, though single readings can be large; an effect the other way counts as inactive or inconclusive; further: % of control where 0% means no effect
#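 Compounds were screened at multiple concentrations against a preformed CBF-beta(His)/RUNX1(biotin) complex (30 nM of each) for 15 min at room temperature, followed by 90 min with nickel and streptavidin beads and AlphaScreen reading.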
# HttQ103 aggreg = inhibitors of mutant huntingtin aggregate formation in PC12 cells; PC12 HttQ103-GFP aggregates, Acumen cytometry, 40 h; Potency, µM (titrated, usually from 46.1 µM), for the others: at the top dose activity change, negative = inhibition, hits mostly inhibitors; actives 1.1% (n = 220,000); AID 1688; active means well fitted curve in the direction sought with a large enough effect; inconclusive means small, poorly fitted or top-dose-only effect, or another doubt; inactive means no such curve, though single readings can be large; an effect the other way counts as inactive or inconclusive; further: potency means the concentration at half of the fitted maximal effect; on the % scale 0 is the no-effect control and ±100 the full control effect; nearly all actives have a fitted effect of over 60% in size
#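 Multiplexed with ATP-based cell death, this channel scores GFP aggregates in PC12 cells expressing inducible HTTex1-Q103-GFP. Induction used 100 nM tebufenozide; compounds were tested in concentration series.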
# Starred values were filed as active, the others as inactive; ? = inconclusive; · = no result given; [ ] = remark or other dose. Only some compounds are listed: those with a hit (about 9.8% of all), similar ones and a draw of the others. Unless noted, the call rests on the fitted dose curve; in most records, active means well fitted inhibition curve with a large enough effect (not every such curve was filed as active); inconclusive means small, poorly fitted or top-dose-only effect, or another doubt; inactive means no such curve, though single readings can be large or run the other way.
SMILES,HPGD block,HTT cytoprotect,ALDH1A1 inh,JMJD2E inh,CBFb-RUNX1 inh,HttQ103 aggreg
COc1ccc(CCNc2c([N+](=O)[O-])c(=O)oc3ccccc23)cc1OC,15.8µM*,7.7%,-0.2%,7.2%,0.0%,-0.4%
O=S(=O)(Nc1nc2ccccc2nc1N1CCc2ccccc2C1)c1ccc(Cl)cc1,-18.9%,9.5%[10 µM],?,?,-13.8%,?
CCCCC[C@@H](O)[C@@H]1C(=O)O[C@@H](C)[C@@H](O)\C=C/C=C\C=C/C=C\C=C(\C)[C@H](O)C[C@H](O)C[C@H](O)C[C@H](O)C[C@H](O)C[C@H](O)C[C@@H]1O,·,-5.5%[10 µM],·,·,·,·
CCc1cc2c(=O)n(Cc3ccco3)c(SCC(=O)N3CCCc4ccccc43)nc2s1,-25.5%,-20.4%,4.47µM*,-19.8%,-18.8%,8.6%[9.22 µM]
CN(C)C(=O)CN1CCN(C(=O)CCl)CC1,·,8.4%,2.82µM*,-6.8%,0.8%,-2.0%
Cc1cc(Cl)ccc1N=c1ssnc1Cl,4.47µM*,-8.7%,1.26µM*,11.2µM*,-21.6%,-17.2%[9.22 µM]
Cc1c(NC(=O)c2ccc(COc3ccc4ccccc4c3)o2)c(=O)n(-c2ccccc2)n1C,35.5µM*,-15.7%[0.074 µM],?,-6.6%,9.8%,-26.3%
COc1ccc(CN2CCN(C(=O)C3CCN(S(=O)(=O)c4cccs4)CC3)CC2)c(OC)c1OC,·,6.8%,?,-3.4%,6.3%,-5.5%
COc1cc(SC)ccc1C(=O)Nc1nccs1,·,-48.7%[10 µM],0.8%,-11.8%,-6.3%,-11.1%[9.22 µM]
CCOc1ccc2nc(SCC(=O)NC(=O)NCc3ccco3)sc2c1,-22.7%,-14.3%,5.1%,1.9%,-6.5%,-4.4%
CCC(C)NC(=O)Nc1ccc(C)cc1C (stereo not given),·,·,0.1%,-2.2%,3.9%,·
O=C1c2ccccc2C(O)N1c1cccnc1 (stereo not given),-23.0%,1.3%,7.6%,-5.1%,-1.5%,-4.0%
O=C1C(Cl)=C(Nc2ccc(O)cc2)C(=O)c2ccccc21,·,-98.4%[10 µM],·,-1.6%,-16.7%,?
Cc1ccc(NC(=O)C2CC(=O)N(CCc3ccccc3)C2)c(C)c1 (stereo not given),·,-4.9%,1.7%,-10.1%,12.4%,-3.8%
COc1ccc2c(c1)CCc1c(C(=O)N3CCCCCC3)noc1-2,10µM*,-35.8%,?,-5.0%,16.0%,-6.0%
CCOC(=O)C1CCCN(C(=O)c2cc3cc(Br)ccc3oc2=O)C1 (stereo not given),·,-24.0%,-6.5%,-13.9%,-7.2%,-9.1%
O=C(CSc1nnc(-c2cccnc2)o1)OC1CCCCC1,-14.1%,-11.0%[10 µM],10µM*,0.1%,3.3%,2.6%
O=C(N/N=C/c1cc(Br)ccc1O)c1ccncc1,·,-15.9%[10 µM],·,28.2µM*,?,-44.9%[9.22 µM]
COc1ccc2[nH]cc(CCNc3ncncc3-c3c(C)noc3C)c2c1,·,?,2.3%,·,·,·
COc1ccc(C)cc1NC(=S)NNC(=O)c1c(Br)cnn1C,·,-14.1%,?,-4.8%,-8.4%,?
CN(C)Cc1cc(O)c(O)c(CN(C)C)c1,-2.4%,-3.9%[10 µM],-1.3%[13.5 µM],·,·,·
Cc1ccc(/C=N\NC(=O)C2COc3cc4ccccc4cc3O2)o1 (stereo not given),14.1µM*,-4.1%,?,?,4.2%,-7.5%
C[C@H](C[C@H](N)C(=O)O)C(=O)O,-4.9%,-2.0%,1.5%,2.8%,10.2%,·
CCOC(=O)C1(CCCc2ccccc2)CCN(C(=O)c2ccoc2)CC1,·,-25.6%,3.98µM*,-1.3%,0.1%,-14.1%
CSc1cccc(NC(=O)Cc2ccccc2[N+](=O)[O-])c1,·,-13.8%,35.5µM*,-16.2%,-2.4%,-3.9%[9.22 µM]
SMILES,HPGD block,HTT cytoprotect,ALDH1A1 inh,JMJD2E inh,CBFb-RUNX1 inh,HttQ103 aggreg
CC(CCN)(CCN)[N+](=O)[O-],-14.1%,-2.4%[10 µM],-8.9%[13.5 µM],·,·,·
COc1ccc(C(=O)N(Cc2ccco2)Cc2cccs2)c(O)c1,?,-45.5%[10 µM],12.6µM*,6.9%,1.3%,9.6%
S=C1NC(C23CC4CC(CC(C4)C2)C3)=CC(c2ccc3c(c2)OCO3)N1 (stereo not given),·,9.8%,2.51µM*,?,0.2%,-2.3%
[ClH+][Cu][ClH+].[Cu].[OH2+]c1ccc2ccccc2c1CN1CCCCC1.[OH2+]c1ccc2ccccc2c1CN1CCCCC1,-12.6%,·,1.78µM*,·,·,·
COc1cccc(NC(=O)COC(=O)Cc2ccccc2[N+](=O)[O-])c1,·,-39.8%,?,-2.3%,1.3%,1.6%
C=CCOC(=O)C1=C(C)NC(SCC(=O)N(CC)CC)=C(C#N)C1c1ccco1 (stereo not given),17.8µM*,7.5%[1.9 µM],?,-26.2%,10.1%,29.4%
Cc1ccc2nc(C3CCN(S(=O)(=O)c4ccc5ccccc5c4)CC3)[nH]c2c1,-17.1%,-77.1%,?,-8.0%,4.0%,17.8µM*
O=C(CSc1nc2ccccc2[nH]1)NCCCn1ccnc1,-3.0%,1.1%,3.0%,-1.5%,-2.4%,11.6%
Cc1cccc(Nc2nc(-c3ccc4c(c3)OCCO4)cs2)c1,-7.7%,-9.4%,20µM*,-9.0%,-10.1%,-7.2%
Cc1ccccc1OCCN(C#N)c1nc(N(C)C)nc(N(C)C)n1,·,0.8%[10 µM],?,-16.5%,7.4%,2.2%[9.22 µM]
O=C(CSc1nc(-c2ccccc2)cs1)NCc1ccco1,28.2µM*,21.9%[10 µM],25.1µM*,-2.8%,2.5%,-1.2%
